Most compounds without a hit are left out; they make up all but 1.3% or so of the library.
KCNH2 3.1 inh: qHTS for Inhibitors of KCHN2 3.1: Mutant qHTS | activity change, % (tested at about 1.8 µM) | U2OS KCNH2 3.1, thallium flux FluxOr; hits give low values | Potassium voltage-gated channel subfamily H member 2, brain isoform KCNH2 3.1 (human) | 340,000 compounds, 0.95% hits;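 active means maximum activity change below -70%; inconclusive means maximum activity change from -70% to -50%; inactive means maximum activity change above -50%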;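 further: thallium influx rate constant from kinetic fluorescence after stimulation buffer; on the % scale 0 is the no-effect control and ±100 the full control effect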
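Steps: virus added to U2OS suspension (4 h, RT, dark); medium with 10% FBS added, cells plated, 37 C overnight; FluxOr/Red40 loading buffer 45 min RT; stimulation buffer, 2 min kinetic read; rate constant normalized.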
TRPV1 PAM: HTS Assay for Compounds that Act as Potentiators of the Vanilloid Receptor 1; Transient receptor potential cation channel subfamily V member 1 (Homo sapiens), Q8NER1; potentiation, % at 8.33 µM; AID 540277, 2011; TRPV1-expressing cells, Fluo-8 calcium influx, capsaicin EC20 potentiation; 320,000 compounds, 0.02% hits; in the data active means potentiation above about 80%; inconclusive means between about 30% and that limit; further: 0% is about no effect
Target sequence (Q8NER1 whole entry, looked up): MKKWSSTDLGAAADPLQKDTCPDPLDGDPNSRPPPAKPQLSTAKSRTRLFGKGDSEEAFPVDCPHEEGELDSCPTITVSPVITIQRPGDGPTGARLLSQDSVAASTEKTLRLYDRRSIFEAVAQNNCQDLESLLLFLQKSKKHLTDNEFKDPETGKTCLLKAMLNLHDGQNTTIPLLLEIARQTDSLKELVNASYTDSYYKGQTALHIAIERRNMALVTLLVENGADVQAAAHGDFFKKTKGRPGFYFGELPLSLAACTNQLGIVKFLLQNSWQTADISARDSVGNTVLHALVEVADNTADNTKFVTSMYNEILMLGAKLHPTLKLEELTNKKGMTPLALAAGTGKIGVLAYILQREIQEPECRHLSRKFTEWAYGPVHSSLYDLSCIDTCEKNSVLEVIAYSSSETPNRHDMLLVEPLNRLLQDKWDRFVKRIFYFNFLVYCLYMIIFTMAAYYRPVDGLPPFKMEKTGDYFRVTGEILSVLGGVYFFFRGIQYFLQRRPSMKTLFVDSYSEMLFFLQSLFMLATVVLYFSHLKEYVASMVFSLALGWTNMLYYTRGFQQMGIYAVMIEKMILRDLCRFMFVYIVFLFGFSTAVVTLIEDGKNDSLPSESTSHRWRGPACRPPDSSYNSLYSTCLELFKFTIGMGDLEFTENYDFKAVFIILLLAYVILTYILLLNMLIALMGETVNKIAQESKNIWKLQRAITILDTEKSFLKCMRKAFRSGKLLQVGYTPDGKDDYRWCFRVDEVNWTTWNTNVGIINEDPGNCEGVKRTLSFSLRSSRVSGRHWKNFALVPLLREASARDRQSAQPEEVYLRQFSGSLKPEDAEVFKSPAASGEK
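TRPV1-expressing cells were cultured overnight at 35.5C and loaded with Fluo-8 calcium dye for 40 to 90 min at room temperature. After a 10 s baseline, compound was added and calcium influx was read kinetically for 3 min (ex 480/em 520 nm).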
TRPV1 ag: HTS Assay for Compounds that Act as Agonists of the Vanilloid Receptor 1. TRPV1-expressing cells, Fluo-8 calcium influx, agonist mode. 320,000 compounds, 0.19% hits. AID 540275, 2011. activation, % at 8.33 µM. Transient receptor potential cation channel subfamily V member 1 (Homo sapiens), Q8NER1; in the data active means activation above about 80%; inconclusive means between about 30% and that limit; further: 0% is about no effect
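TRPV1-expressing cells were cultured overnight at 35.5C and loaded with Fluo-8 calcium dye for 40 to 90 min at room temperature. After a 10 s baseline, compound was added and calcium influx was read kinetically for 3 min (ex 480/em 520 nm).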
TRPML1 agonist: qHTS for Agonists of the Human Mucolipin Transient Receptor Potential 1 (TRPML1); activation, % (test concentration not listed); TRPML1-expressing cells, Ca2+ dye fluorescence, FDSS; AID 624414, 2012; Mucolipin-1 (Homo sapiens), Q9GZU1; 410,000 compounds, 0.12% hits; in the data active means activation above about 50%; inconclusive means mostly about 30% to 49%; further: 0% is about no effect
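Calcium fluorescence on an FDSS kinetic reader gave the read-out. Tet-induced TRPML1-DL cells were plated overnight, dye-loaded (Ca8 with quencher, 45-90 min, room temperature, dark), then read 110 s after compound addition, and again 110 s after 4uM final 54-4 (EC80).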
TRPML1 blocker: qHTS for Inhibitors of the Human Mucolipin Transient Receptor Potential 1 (TRPML1) | TRPML1-inducible cells, Ca2+ dye fluorescence, FDSS; hits give low values; inhibition of EC80 agonist-evoked calcium signal | activity change, negative = inhibition, % (no concentration beside the values) | 390,000 compounds, 0.02% hits | AID 624415, 2012; in the data active means activity change below about -50%; inconclusive means between about -30% and that limit;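 further: stimulus is agonist 54-4 at its EC80 concentration; on the % scale 0 is the no-effect control and ±100 the full control effect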
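Tet-induced TRPML1-DL cells loaded with Ca8 no-wash calcium dye were read kinetically on FDSS. Compound addition was followed by EC80 agonist 54-4 (4 uM final); inhibition was read over 110 s.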
hERG WT inh: qHTS for Inhibitors of KCHN2 3.1: Wildtype qHTS | activity change, % at 1.84 µM | 340,000 compounds, 0.37% hits | U2OS, BacMam KCNH2, thallium flux FluxOr; hits give low values;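 active means maximum activity change below -70%; inconclusive means maximum activity change between -70% and -50%; inactive means maximum activity change above -50%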; further: on the % scale 0 is the no-effect control and ±100 the full control effect
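U2OS cells were transduced with wild-type KCNH2 virus (2.03 x 10^8 / mL) for 4 h at room temperature, then cultured overnight at 37 C. Thallium flux was read with FluxOr dye. Rate constants were normalized to DMSO controls.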
* = called active by the depositor; ? = inconclusive; nt = no result given.

SMILES	KCNH2 3.1 inh	TRPV1 PAM	TRPV1 ag	TRPML1 agonist	TRPML1 blocker	hERG WT inh
Cc1cccc(C)c1N1CCN(C(=O)N2CCOCC2)CC1	4	-20	80*	0	-4	0
COc1ccc(-c2onc(C)c2C)cc1S(=O)(=O)N1c2ccccc2CC1C (configuration not stated)	nt	nt	nt	1	51	nt
C/C=C/c1ccc(OCC(O)CNCCc2ccc(OC)cc2)c(OC)c1 (configuration not stated)	-71*	-8	1	0	18	3
CCCc1cc(=O)oc2c3c(ccc12)OCN(Cc1ccc(OC)cc1)C3	nt	-4	?	1	20	nt
CC1(C)Cc2c(sc3nnn(Cc4ccc(Cl)cc4)c(=O)c23)CO1	-4	13	?	1	-2	-3
CCCCNC(=O)[C@@H]1CC=C[C@@H]2CCN(Cc3ccc(OC)c(OC)c3)C(=O)[C@@H]21	nt	nt	nt	-1	nt	nt
Cc1ccc(C(=O)NCC(c2ccco2)N2CCCCC2)s1 (configuration not stated)	-71*	-10	22	-1	8	15
O=C(Nn1cnnc1)c1ccc(Br)s1	-186*	-4	2	0	87	-1
O=C(CN1CCCCC1)Nc1ccc(S(=O)(=O)N2CCCCCC2)cc1	-83*	13	0	0	3	55
NC(=O)C1CCN(CC(O)COc2ccc(-c3ccccc3)cc2)CC1 (configuration not stated)	-86*	11	3	0	5	15
CN1C[C@@H]2C(c3ccccc3)C3(c4ccc(C#N)cc4)CC2(C3)[C@H]1c1ccccc1 (some centres not stated)	-112*	-16	-2	1	5	-45
CC(C)Oc1ccc(CN2CCC(n3nccc3NC(=O)CCc3ccccc3)CC2)cc1	-106*	2	0	0	32	-32
Cc1ccccc1C(=O)Nc1ccc2nc(SCC(=O)N3CCc4ccccc43)sc2c1	nt	nt	nt	0	4	nt
OCC1(CCOc2ccccc2)CCN(Cc2ccncc2)CC1	-1	?	11	nt	nt	30
CCn1c(=O)sc2cc(NS(=O)(=O)c3ccc(F)c(C)c3)ccc21	nt	nt	nt	0	12	nt
CCOC(=O)N1CCC(NC(=O)c2ccc3c(c2)N(Cc2ccccc2)C(=O)c2ccccc2S3(=O)=O)CC1	nt	nt	nt	2	-13	nt
CC(=O)c1c(C)[nH]c2ccc(OCC(O)CNCCc3ccccc3)cc12 (configuration not stated)	nt	nt	nt	1	nt	nt
CCCN(Cc1cccs1)C(=O)Nc1cc(C)ccc1OC	nt	nt	nt	2	41	nt
CCCCOP(=O)(c1ccc(N(C)C)cc1)C(Nc1ccccc1)c1ccccc1 (configuration not stated)	-95*	10	?	2	9	-4
CCOCCCNC(=S)N1CCC(C(=O)c2ccc3c(c2)OCCO3)CC1	-170*	-9	11	-1	5	2
COc1cccc(NC(=O)CN2C(=O)COc3ccc(S(=O)(=O)N4CCCCCC4)cc32)c1	-111*	-8	15	1	-5	-2
CC(C)CC(=O)N1CCN(Cc2ccc3c(c2)OCO3)CC1	16	-4	-2	0	-12	-133*
OC(COC(c1ccc(F)cc1)c1ccc(F)cc1)CN1CCCC1 (configuration not stated)	-83*	-47	7	2	-21	-22
O=C(NCCc1ccccc1C(F)(F)F)c1cc(COc2ccccc2)on1	-111*	nt	nt	0	3	-18
C=C1NN(Cc2ccccc2)C(=O)N1c1ccc(OCc2ccccc2)cc1	nt	nt	nt	-1	nt	nt
SMILES	KCNH2 3.1 inh	TRPV1 PAM	TRPV1 ag	TRPML1 agonist	TRPML1 blocker	hERG WT inh
CC(C)CCn1c(=O)c2sccc2n2c(CCCC(=O)Nc3ccc(F)c(Cl)c3)nnc12	nt	nt	nt	2	2	nt
CCOc1ccc(/C=C2/SC(=O)NC2=S)cc1	-94*	-6	-1	0	7	-16
O=C(/C=C/c1ccccc1)CC(=O)c1ccccc1	-86*	nt	nt	2	25	2
COc1ccc(C(=O)OCC(=O)NC(C)CCc2ccccc2)cc1OC (configuration not stated)	80	-2	3	nt	nt	-77*
COc1ccc(C2Nc3ccccc3C(=O)N2c2cccc3ccccc23)cc1COc1c(C)cccc1C (configuration not stated)	nt	nt	nt	-1	nt	nt
O=C(CSc1nnc(COc2ccccc2)o1)c1ccccc1	-99*	-2	10	-1	20	5
CC(=O)c1cccc(N(C(=O)Cn2nnc3ccccc32)C(C(=O)NCc2ccccc2)c2ccc(F)cc2)c1 (configuration not stated)	nt	nt	nt	2	-11	nt
COc1ccc(CCNC(=O)c2nc(SCc3ccccc3F)ncc2Cl)cc1OC	nt	nt	nt	1	0	nt
CCC(C)NC(=O)C1=CCN(S(=O)(=O)c2ccc(C)cc2)CC1 (configuration not stated)	-2	4	-3	0	-54*	4
O=C(CN1CCN(C(=O)N2CCOCC2)CC1)Nc1ccc(Br)cc1	-70*	?	4	2	-14	-118*
O=C(Nc1cccc(F)c1)N1CCC(n2c(=O)[nH]c3ccccc32)CC1	-193*	17	14	0	-7	-228*
CCOc1ccccc1NC(=O)C(c1ccccc1)N1CCN(CC(=O)N2CCCC2)CC1 (configuration not stated)	-72*	nt	nt	-1	2	-30
Cc1ccccc1NS(=O)(=O)c1cc(C(=O)N2CCc3ccccc3C2)ccc1C	-7	8	2	1	23	-1
Cc1nc(Nc2ccc3c(c2)OCCO3)c2oc3ccccc3c2n1	4	-3	82*	-1	7	12
COc1ccc(CC2(CO)CCN(Cc3ccc(NC(C)=O)cc3)CC2)cc1	-23	8	-4	2	-4	-2
CCOc1ccc(NC(=O)CSc2nnc3c(n2)[nH]c2ccc(S(=O)(=O)N4CCCCC4)cc23)cc1	nt	nt	nt	0	nt	nt

Bioassay records deposited in PubChem BioAssay by National Center for Advancing Translational Sciences (NCATS).
